Sampled rows, rich in hits. Any-hit rate of the full collection: about 19%.
DT40 TDP1 no CPT: qHTS for Inhibitors of human tyrosyl-DNA phosphodiesterase 1 (TDP1): qHTS in cells in absence of CPT; DT40 Tdp1-/- hTDP1 cells, no CPT, ATP luminescence, 48 h; Potency, µM (top dose mostly 46.2 µM), for the others: at the highest dose activity change, negative = growth inhibition, actives largely listed as inhibitors; 420,000 compounds, 15% hits; AID 686978, 2013; note: nearly all actives have a fitted effect of over 55% in size
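No-CPT arm: Tdp1-/-;hTDP1 DT40 cells (400/well) plus compounds, incubated ≥48 hr at 37 °C. Readout CellTiter-Glo luminescence.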
HT1080NT lethal: qHTS for induction of synthetic lethality in tumor cells producing 2HG: qHTS for the HT-1080-NT fibrosarcoma cell line. HT-1080-NT fibrosarcoma viability, CellTiter-Glo ATP luminescence, 48 h. 360,000 compounds, 1.6% hits. AID 686970, 2013. Potency, µM (highest dose often 46.1 µM), without a hit: at the top dose activity, negative = less viability, most hits filed as cytotoxic;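 note: NT is the 2HG producing partner of a matched IDH1 knockdown line; 0% = DMSO-treated cells and -100% = media-only wells without cells; nearly all actives have a fitted effect of over 55% in size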
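Read-out is CellTiter-Glo luminescence after 10 minutes at room temperature, following 48 hours' compound treatment of HT-1080-NT cells (750 cells/well, RPMI, 5% FBS, 37 degrees C).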
KB-3-1 cytotox: qHTS assay for MDR1-selective chemotherapeutics: Primary screen using the parental adenocarcinoma cell KB-3-1. Potency, µM (highest dose often 46.1 µM), hits mostly cytotoxic. AID 1347075, 2019. KB-3-1 viability, CellTiter-Glo ATP luminescence, 72 h. 400,000 compounds, 1.4% hits; note: nearly all actives have a fitted effect of over 60% in size
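KB-3-1 parental drug-naive adenocarcinoma cells in DMEM/10% FBS, incubated 72 h at 37 C with pin-transferred compounds across a concentration series. Viability by CellTiter-Glo luminescence; concentration-response curves fitted after normalization.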
HT1080 IDH1KD tx: qHTS for induction of synthetic lethality in tumor cells producing 2HG: qHTS for the HT-1080-IDH1KD cell line; HT-1080 IDH1 knockdown viability, ATP luminescence, 48 h; 360,000 compounds, 2% hits; Potency, µM (series often up to 46.1 µM), inactives show top-dose activity, negative = toxicity, actives largely listed as cytotoxic;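 note: 0% = DMSO wells and -100% = cell-free medium wells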
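Viability of IDH1-knockdown HT-1080 fibrosarcoma cells was assessed by CellTiter-Glo after 48 h at 37 °C with titrated compound; concentration-effect curves were classified by fit quality and response size.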
KB-V1 cytotox: qHTS assay for MDR1-selective chemotherapeutics: Primary screen using the drug-selected MDR subline cells KB-V1; KB-V1 MDR cells viability, CellTiter-Glo, 72 h; Potency, µM (doses to about 46.1 µM), hits mostly cytotoxic; 400,000 compounds, 3.4% hits; AID 1347076, 2019; note: nearly all actives have a fitted effect of over 60% in size
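qHTS viability screen in drug-selected KB-V1 MDR cells: 72 h compound treatment at 37 degrees C, ATP luminescence end point.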
DT40 TDP1 CPT: qHTS for Inhibitors of human tyrosyl-DNA phosphodiesterase 1 (TDP1): qHTS in cells in presence of CPT | chicken DT40 Tdp1-/-;hTDP1 cells + 20 nM CPT, ATP luminescence, 48 h | Potency, µM (highest dose often 46.2 µM), for inactives: at the highest dose activity change, negative = growth inhibition, usual class: inhibitors | 420,000 compounds, 12% hits | AID 686979, 2013; note: nearly all actives have a fitted effect of over 55% in size
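Chicken DT40 Tdp1-/- cells stably complemented with human TDP1 were seeded at 400 cells/well in medium containing 20 nM camptothecin, exposed to pin-transferred compounds, and grown at 37 °C for at least 48 hr. Viability was read as ATP luminescence.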
An asterisk follows results filed as active; i = inactive; u = inconclusive; x = no result shown; [ ] = another dose, or the depositor's remark. Calls come from the whole dose curve; as a rule, active = well fitted curve in the direction sought with a large enough effect; inconclusive = small, poorly fitted or top-dose-only effect, or another doubt; inactive = no such curve, though single readings can be large; an effect the other way counts as inactive or inconclusive. Unless noted, % is set by controls: 0 for no effect and ±100 for the full control effect; potency is the fitted concentration of half-maximal effect.

SMILES	DT40 TDP1 no CPT	HT1080NT lethal	KB-3-1 cytotox	HT1080 IDH1KD tx	KB-V1 cytotox	DT40 TDP1 CPT
COc1ccc(N(CC(=O)Nc2cc(C)ccc2OC)S(=O)(=O)c2c(C)noc2C)cc1	u	u	u	u	9.2µM*	23.1µM*
C=CCc1c(C)nc2cc(-c3ccc(C)cc3)[nH]n2c1=O	u	-1.2%	i	0.6%	i	u
CC1CCN(CC2CCN(C(=O)NCc3ccccc3)CC2)CC1	10.1%	x	i	x	i	7.4%
O=C(CCn1cccn1)N1CCCC(N2CCN(c3cccc(C(F)(F)F)c3)CC2)C1 (configuration not stated)	14.6µM*	0.7%	x	3.7%	x	u
CC(OC(=O)C1CC1C)C(=O)Nc1ncc(Cl)cc1Cl (configuration not stated)	2.0%	17.2%	i	2.7%	i	10.6%
COc1cc(-c2noc(CCC(=O)Nc3cc(C)ccc3C)n2)cc(OC)c1OC	11.6µM*	x	i	x	i	18.4µM*
CC[n+]1c(/C=C/C=C/N(C(C)=O)c2ccccc2)sc2ccccc21	20.6µM*	u	16.4µM*	u	u	u
CCOC1=C2[C@@H](CN(S(=O)(=O)c3ccc(C)cc3)[C@H]2c2ccccc2Cl)[C@H]2C(=O)N(Cc3ccccc3)C(=O)[C@H]2C1	14.6µM*	-1.8%	i	2.5%	i	18.4µM*
Cc1cc(C(=O)N2CCc3ccccc32)n(-c2ccccc2)n1	18.4µM*	u	10.3µM*	u	u	u
COc1ccccc1NS(=O)(=O)c1ccc2nc(CCl)[nH]c2c1	u	18.0%	i	u	i	u
COc1cc(OC)c(/C=C/c2ccc3ccccc3n2)c(OC)c1	0.1µM*	x	0.517µM*	x	i	0.1µM*
O=C(COc1ccc2oc3c(c2c1)CCCC3)Nc1ccc(Br)cc1	u	x	i	x	u	14.6µM*
O=C(CNC(=O)C1COc2ccccc2O1)N/N=C/c1ccc([N+](=O)[O-])cc1 (configuration not stated)	u	-15.9%	i	-2.2%	i	6.2%
CC(C)(C)OC(=O)CNC(=O)c1nc[nH]c1C(=O)NCc1ccccc1	-16.4%	12.6%	i	0.4%	i	u
CCCCN(c1ccccc1)c1ncnc2c1cnn2-c1ccc(Cl)cc1	18.4µM*	x	i	x	i	16.4µM*
CCC(C(=O)Nc1cccc(Cl)c1C)n1nc(C)c2sc3ccccc3c2c1=O (configuration not stated)	u	x	i	x	i	u
CC(=O)c1ccc(NC(=O)C2CCCN(S(=O)(=O)c3cn(C)cn3)C2)cc1 (configuration not stated)	-13.1%	x	x	x	x	-4.6%
CCOc1ccc(-c2nnc3ccc(SCC(=O)NCc4ccco4)nn23)cc1	u	-16.0%	i	u	16.4µM*	-27.9%
NC(=O)CCC(=O)N1CCCC(C(=O)c2ccc(C(F)(F)F)cc2)C1 (configuration not stated)	18.6%	11.5%	i	7.4%	u	-14.1%
Cc1ccc(-c2noc(C3CCCN(C(=O)c4ccc(C(C)(C)C)cc4)C3)n2)o1 (configuration not stated)	18.4µM*	u	i	u	u	u
CN1C2Cc3c(n(C)c4ccccc34)C1CC=C2CO (configuration not stated)	2.8%	-17.7%	i	0.4%	i	-1.3%
Cc1ccc(OCCNC(=O)c2cccc(Oc3ccc(C(F)(F)F)cc3[N+](=O)[O-])c2)cc1	16.4µM*	-11.8%	u	-10.8%	u	u
Cc1cc(C)c2nc(N3CCC(C(=O)N4CCN(C(=O)c5ccco5)CC4)CC3)sc2c1	14.6µM*	-3.5%	i	-12.0%	u	u
CCc1cccc(C)c1NC(=O)CSc1nnc(CC)n2c1cc1occc12	18.4µM*	x	i	x	i	u
COc1ccc(-c2ccc3[nH]c4c(c3c2)CCN2C[C@@H]([C@H](C)O)[C@@H](N(C)C(=O)Nc3cc(Cl)cc(Cl)c3)C[C@@H]42)cc1	4.61µM*	u	i	20.6µM*	u	9.2µM*
SMILES	DT40 TDP1 no CPT	HT1080NT lethal	KB-3-1 cytotox	HT1080 IDH1KD tx	KB-V1 cytotox	DT40 TDP1 CPT
Cc1ccc(-c2cc3c(n2-c2ccc(F)cc2)CC(C)(C)CC3=O)cc1	18.4µM*	x	i	x	i	16.4µM*
Cc1ccc(-n2nc(C)c3c(C)cc(=O)n(CC(=O)NC(C)C)c32)cc1	-12.8%	x	i	x	i	0.4%
COc1ccc(C)cc1Nc1nc2c(S(=O)(=O)c3cc(C)ccc3C)nnn2c2ccsc12	-7.0%	x	i	x	i	0.4%
COc1ccccc1C(=O)N1CCCC(c2nc(SCCN3CCOCC3)ncc2C)C1 (configuration not stated)	u	x	x	x	x	-9.8%[9.04 µM]
Cc1ccc2c(c1)c1c(c(=O)n(-c3ccccc3)c(=O)n1Cc1ccccc1C)n2C	-15.6%	x	i	x	i	-2.8%
Cc1occc(=O)c1OC(=O)Nc1ccc(Cl)c(Cl)c1	4.61µM*	23.1µM*	u	u	u	2.91µM*
COc1ccc(CC(=O)Nc2c(C(=O)N3CCN(c4ccccc4)CC3)oc3ccccc23)cc1OC	u	-19.9%	i	-11.5%	i	u
Cc1ccc(S(=O)(=O)c2nc(-c3ccccc3)oc2SCC(=O)NC2CCCCC2)cc1	10.7%	x	i	x	i	-19.2%
OCCC1CN(Cc2cccn2-c2nccs2)CCN1Cc1ccc(F)c(F)c1 (configuration not stated)	18.4µM*	-2.2%	i	-1.2%	i	13µM*
CC(=O)OCC(=O)[C@@]1(O)CCC2C3CCC4=CC(=O)CC[C@]4(C)C3[C@@H](O)C[C@@]21C (some centres not stated)	-29.9%	x	x	x	x	u
NS(=O)(=O)c1ccc(NC(=O)C2Cc3ccccc3N2C(=O)c2ccccc2)cc1 (configuration not stated)	-3.1%	x	i	x	i	4.8%
